In PubChem BioAssay (NCATS) one finds Potency and outcome data, which are given here for 13 compounds.

Inconclusive results are not listed. Activity calls are given as the source filed them. The call rests on the fitted dose curve; in most records, active means well fitted curve in the direction sought with a large enough effect; inconclusive means small, poorly fitted or top-dose-only effect, or another doubt; inactive means no such curve, though single readings can be large; an effect the other way counts as inactive or inconclusive.

Assay [1] in a line: qHTS to identify inhibitors of the type 1 interferon - major histocompatibility complex class I in skeletal muscle: primary screen against the NCATS LOPAC collection (AID 1347405).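 Further: human myoblasts with HiBiT tag on endogenous HLA-B stimulated by IFN-beta; lytic HiBiT luminescence reporting HLA-B protein level.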 A digest of the protocol:
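HLA-B HiBiT myoblasts, IFN-b 4 ng/ml, dexamethasone-free medium; compounds 7-pt 1:4.3 titration, top 46 uM final; 24 h at 37 C; Nano-Glo HiBiT lytic reagent, 10 min RT, luminescence.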

The nature of assay [2]: qHTS to identify inhibitors of the type 1 interferon - major histocompatibility complex class I in skeletal muscle: primary screen against the NCATS Pharmaceutical Collection (AID 1347407).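 Further: luminescence of HiBiT knocked into endogenous HLA-B as interferon-induced MHC class I level.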 In a few lines: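 A qHTS format is used: 8-point, 1:5 compound series with 46 uM top final concentration, applied alongside 4 ng/ml IFN-beta to HLA-B*08:01-HiBiT knock-in myoblasts. Luminescence is measured after 24 h treatment.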

Assay [3] in a line: qHTS for inhibitors of adenylyl cyclases using a fission yeast platform: a pilot screen against the NCATS LOPAC library (AID 1347410). In a few lines:
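Inhibition of GNAS-stimulated AC9 activity in S. pombe was inferred from derepression of a PKA-repressed fbp1-GFP reporter, measured as cytometric fluorescence after 18 h at 30C with compounds at up to 57 µM.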
Background: Quantitative high-throughput screening tests each substance at several concentrations.

For assay [4], the target named is Protein phosphatase 1D (Homo sapiens) (UniProt O15297). Put plainly: RapidFire Mass Spectrometry qHTS Assay for Modulators of WT P53-Induced Phosphatase 1 (WIP1) (AID 1347424). Further: series mostly up to about 63 µM. A digest of the protocol:
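RapidFire MS readout of dephosphorylated VEPPL-S-QETFS product, with 1 uM isotope-labelled peptide standard. Reaction: 10 nM WIP1, 2 uM phosphopeptide substrate, 5 min, room temperature, after 1 h compound preincubation; stopped with 0.5% formic acid.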

Assay [5] has the same target. In words: Rhodamine-PBP qHTS Assay for Modulators of WT P53-Induced Phosphatase 1 (WIP1) (AID 1347425). In a few lines:
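5 nM WIP1 + 10 uM Rh-PBP, 50 mM Tris pH 7.5, 30 mM MgCl2, 1 mM TCEP, 0.1 mM EGTA, BSA; cpds pinned, 1 hr RT; + 10 uM phosphopeptide; fluorescence 1-min reads x 11 min; delta = f1 - f0.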

The nature of assay [6]: Validation qHTS assay for inhibitors of Activation Induced Cytidine Deaminase (AID): UDG Counterscreen signal (AID 1347427). A digest of the protocol:
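Fluorescence at 560 nm excitation, 665 nm emission reports UDG signal after 250 mM NaOH (2x) addition and 30 min. Enzymes (AID 1 uM, UDG 2 U/mL, at 4/3x) preincubated 10 min with compound, then 4 h with 4x 250 nM DJC20/DJC23 substrate at room temperature.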

The target of assay [7] is Single-stranded DNA cytosine deaminase (Homo sapiens) (UniProt Q9GZX7). In words: Validation qHTS assay for inhibitors of Activation Induced Cytidine Deaminase (AID): AID signal (AID 1347429). A digest of the protocol: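 AID+UDG coupled FRET deamination; cpds up to 114 uM final; DJC20/DJC23 substrate, 4 hr RT; NaOH stop, 30 min RT; read Ex 540/Em 590.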
Chain of Single-stranded DNA cytosine deaminase (Homo sapiens) (Q9GZX7 whole entry, looked up): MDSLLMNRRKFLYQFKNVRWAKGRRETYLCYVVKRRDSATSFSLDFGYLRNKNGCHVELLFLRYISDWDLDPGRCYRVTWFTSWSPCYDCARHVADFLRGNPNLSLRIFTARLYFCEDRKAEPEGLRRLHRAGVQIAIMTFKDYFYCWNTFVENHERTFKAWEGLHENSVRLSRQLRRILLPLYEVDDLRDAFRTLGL
Assay [8] is described as follows: Inflammasome Signaling qHTS Counterscreen: IL-1-beta AlphaLISA counterscreen against the NCATS CANVASS Library (AID 1347381).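 Further: cell-free check with purified IL-1β in medium and no THP-1 cells; series mostly up to about 57 µM.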 A digest of the protocol:
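Here, no cellular stimulation occurs; compounds in an 11-point series meet 4 pg purified IL-1-beta directly. Bead-based AlphaLISA detection follows (1 h acceptor/antibody, then 30 min donor, dark, room temperature), with excitation at 680 nm.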

Assay [9] in a line: Cytotoxicity qHTS for assessment of Hepg2 cells membrane integrity screened against the NCATS CANVASS Library (AID 1347387). A digest of the protocol: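 LDH release read by fluorescence (560 nm ex/590 nm em) after CytoTox-ONE addition and 10 min RT; signal tracks lysed cells. HepG2, 2000 cells/well, plated overnight; compound 5 hr, 37C, 5% CO2, final 0.59 nM - 46 uM, 11 points.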

Assay [10] in a line: qHTS for Activators of p53 Stress Response Pathway screened against the NCATS CANVASS Library (AID 1347388). In a few lines: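 p53RE-bla HCT-116 cells (4000/well) were pre-incubated for 5 h, then treated with compound (11 points) for 16 h at 37C. After 2 h with CCF4, the 460/530 nm ratio gave reporter activation; CellTiter-Glo measured viability.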
Assay [11] in a line: qHTS assay for small molecule disruptors of mitochondrial membrane potential screened against the NCATS CANVASS Library (AID 1347389). Further: series mostly up to about 46 µM; nearly all actives have a fitted effect of over 60% in size. In a few lines: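 Red/green fluorescence ratio read-out: J-aggregates ex 540/em 590 nm, monomers ex 490/em 535 nm. HepG2, 1 hr compound treatment, then 30 min Mito-MPS dye at 37C. 11-pt qHTS concentration series.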
A short description of assay [12]: Secretion counterscreen for inhibitors of the SERCaMP assay screened against the NCATS CANVASS Library (AID 1347390).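 Further: light from luciferase secreted into medium read as a measure of general secretion; series mostly up to about 77 µM.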 A digest of the protocol:
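Natural products are titrated in an 11-point series up to 77 uM onto SH-SY5Y-GLuc STOP cells for 20 h. Secreted reporter activity is measured as coelenterazine-driven luminescence, with Brefeldin A on each plate.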
For orientation: The purpose of a counterscreen is to sort out artefacts and off-target activity.

Assay [13] can be described thus: qHTS for activators of Nrf2/ARE signaling pathway screened against the NCATS CANVASS Library (AID 1347391). Further: nearly all actives have a fitted effect of over 60% in size. In a few lines:
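HepG2 ARE-bla; cpd 11-pt qHTS, 16 h 37C/5% CO2; CCF4 substrate 2 h RT; read ex 405 / em 460 + 530 nm. Viability by CellTiter-Glo luminescence, 30 min RT.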

A short description of assay [14]: qHTS for activators of dead-cell proteases activity screened against the NCATS CANVASS Library (AID 1347392).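 Further: luminescence from protease leaking out of membrane-damaged cells cleaving impermeant substrate; rising signal means more cytotoxicity.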 In a few lines: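 HepG2, 2000 cells/well, 18 h attach; cpd 11-pt, 5 h 37C 5% CO2; CytoTox-Glo (AAF-aminoluciferin) 15 min RT; luminescence read.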
Assay [15] in a line: qHTS for inhibitors of ER calcium dysfunction: SERCaMP assay screened against the NCATS CANVASS Library (AID 1347393). Further: potency means the concentration at half of the fitted maximal effect; nearly all actives have a fitted effect of over 40% in size. A digest of the protocol: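 SH-SY5Y GLuc-SERCaMP, 1000 cells/well, 4 h attach; cpd 16 h, 37C/5% CO2; thapsigargin (added as 6x 600 nM) 4 h; coelenterazine; luminescence. Reduced reporter release = ER Ca stabilization.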
Assay [16] can be described thus: Vero-766 cells viability qHTS against the NCATS CANVASS Library: Counterscreen for Zika virus inhibition assay (AID 1347394). Further: series mostly up to about 46 µM; nearly all actives have a fitted effect of over 60% in size. In a few lines: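 Counterscreen for toxicity: Vero 766 cells exposed 72 h to an 11-point compound series, viability by CellTiter-Glo.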
A short description of assay [17]: qHTS for inhibitors of Wild type Zika virus screened against the NCATS CANVASS Library (AID 1347396).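 Further: ATP luminescence of surviving cells so rescue from viral cell killing; series mostly up to about 46 µM.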 In a few lines:
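Protection against wild-type Zika cytopathic effect is measured in African green monkey Vero 766 cells exposed to an 11-point compound series. Surviving cells are quantified by CellTiter Glo luminescence after 72 h.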

The nature of assay [18]: Viability qHTS for inhibitors of the SERCaMP assay screened against the NCATS CANVASS Library (AID 1347400). Further: series mostly up to about 92 µM; nearly all actives have a fitted effect of over 70% in size. In a few lines:
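CellTiter-Glo luminescence readout after 48 h compound exposure (11-pnt qHTS series) of SH-SY5Y-GLuc SERCaMP MJH297 cells seeded at 1000 cells/well; bortezomib positive control.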

Assay [19] is described as follows: Redox Reaction Profiling qHTS: Assay Interference Panel against the NCATS CANVASS Library (AID 1347401). In a few lines:
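Fluorescence read-out (525 nm excitation, 598 nm emission) at time zero and after 15 min in the dark tracked resorufin formation. Mix: 5 uM resazurin, 200 uM DTT, HEPES pH 7.3 buffer with NaCl.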

Assay [20] in a line: qHTS to identify inhibitors of the type 1 interferon - major histocompatibility complex class I in skeletal muscle: primary screen against the NCATS Mechanism Interrogation Plate v5.0 (MIPE) Libary (AID 1347411). Further: nearly all actives have a fitted effect of over 65% in size. A digest of the protocol:
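HLA-B HiBit myoblasts, dexamethasone-free medium + 4 ng/ml IFN-b, 24 h compound, 11-pt 1:3 from 46 uM final. Readout: Nano-Glo HiBiT lytic luminescence after 10 min lysis, RT.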

Chain of Protein phosphatase 1D (Homo sapiens) (O15297 whole entry, looked up): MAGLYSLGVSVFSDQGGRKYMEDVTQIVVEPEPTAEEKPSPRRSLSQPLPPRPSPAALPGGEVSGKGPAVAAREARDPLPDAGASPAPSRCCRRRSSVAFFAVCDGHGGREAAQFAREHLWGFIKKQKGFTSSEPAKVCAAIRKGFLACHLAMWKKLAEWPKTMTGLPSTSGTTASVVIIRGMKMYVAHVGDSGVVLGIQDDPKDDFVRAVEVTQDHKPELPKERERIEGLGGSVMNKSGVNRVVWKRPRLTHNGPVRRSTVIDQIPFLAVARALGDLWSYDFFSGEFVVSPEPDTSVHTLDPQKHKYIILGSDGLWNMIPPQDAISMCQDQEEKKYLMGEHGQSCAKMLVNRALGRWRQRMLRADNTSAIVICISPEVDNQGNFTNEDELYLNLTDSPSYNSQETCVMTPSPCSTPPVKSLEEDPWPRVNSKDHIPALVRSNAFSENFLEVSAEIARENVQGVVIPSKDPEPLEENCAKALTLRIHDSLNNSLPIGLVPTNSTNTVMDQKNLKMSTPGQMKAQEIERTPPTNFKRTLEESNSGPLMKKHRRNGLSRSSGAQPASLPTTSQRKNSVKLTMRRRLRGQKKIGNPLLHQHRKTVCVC

As to `Cc1cccc(C)c1OCC(C)N` (centres undefined), the Potency entry in assay [1], in assay [2] and in [7] was “inactive” in each case. For the same compound, the compound was called inactive in assay [3], in assay [4], in [5] and in assay [6].

As for `CC(=O)N[C@@H](CS)C(=O)O`, the Potency entry in [1], in assay [2] and in [7] was “inactive” throughout. Moreover, the call in [3], in [4] and in assay [6] was inactive.

In the case of `CC[C@]1(O)C[C@@H]2CN(CCc3c([nH]c4ccccc34)[C@@](C(=O)OC)(c3cc4c(cc3OC)N(C)[C@H]3[C@@](O)(C(=O)OC)[C@H](OC(C)=O)[C@]5(CC)C=CCN6CC[C@]43[C@@H]65)C2)C1`, the Potency result in [2] is “inactive”. Also, in assay [4], the call was inactive.

Regarding `O=C(O)CCc1nc(-c2ccccc2)c(-c2ccccc2)o1`, the Potency result in assay [1], in [2] and in assay [7] was “inactive” throughout. The compound was called inactive in assay [3], in assay [4] and in assay [6].

Take `C[N+](C)(C)CCCCCC[N+](C)(C)C`: the Potency result in assay [1], in assay [2] and in assay [7] was “inactive” each time. In addition, the result in assay [3], in [4] and in assay [6] was inactive.

`COC(=O)[C@@H]1[C@H]2C[C@H]3c4[nH]c5ccccc5c4CCN3C[C@@H]2CC[C@@H]1O`: the call in assay [8], in assay [9], in [10], in assay [11], in assay [12] and in assay [13] was inactive. Further, the result in assay [14], in assay [16], in assay [17], in assay [18], in [3] and in [4] was inactive. Also, the call in [6] was inactive. Moreover, the Potency in [15] is 30.5 µM (active). In addition, the Potency result in assay [19], in assay [1], in assay [2], in assay [20] and in assay [7] was “inactive” in each case.

Take `CCN(CC)C(=O)c1ccc(O)c(OC)c1`: the Potency entry in assay [1], in assay [2] and in assay [7] was “inactive” in each case. Also, the result in assay [3], in assay [4] and in assay [6] was inactive.

Take `CCN(CC)CCOC(=O)c1ccc(N)cc1`: the Potency result in assay [1], in assay [2] and in assay [7] was “inactive” each time. The call in assay [3], in assay [4] and in assay [6] was inactive.

In the case of `O=C(NCCN1CCOCC1)c1ccc(Cl)cc1`, the Potency result in assay [1], in assay [2] and in assay [7] was “inactive” in each case. Also, the compound was called inactive in assay [3], in assay [4] and in assay [6].

As for `O=C(O)Cc1cccc2ccccc12`, the Potency result in assay [2] is “inactive”. Also, the compound was classed as inactive in [4].

As to `CC(=O)c1ccc(S(=O)(=O)NC(=O)NC2CCCCC2)cc1`, the Potency result in [1], in [2] and in [7] was “inactive” in each case. The compound was classed as inactive in assay [3], in [4] and in assay [6].

In the case of `CC(=O)O[C@]1(C(C)=O)CC[C@H]2[C@@H]3C=C(Cl)C4=CC(=O)[C@@H]5C[C@@H]5[C@]4(C)[C@H]3CC[C@@]21C`, the Potency result in assay [1], in assay [2], in assay [20] and in [7] was “inactive” in each case. In addition, the compound was called inactive in assay [3] and in [6].

Regarding `O=C1NCC2(CCN(CCc3ccccc3)CC2)O1`, the Potency result in assay [1], in [2] and in assay [7] was “inactive” throughout. Further, the call in assay [3], in [4] and in assay [6] was inactive.
